Test results reported in PubChem BioAssay AID720706 (Broad Institute, 2013).
“And” between values parts separate entries of the source, which are not always exact repeats. Equal entries are not always repeated. The campaign covered roughly 350,000 compounds. About 5,500 (1.6%) were called active.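 How the source made its calls: active means significant combined selectivity score with lowered wild-type GFP, culture density cut under 30%, mutant RFP and density less affected; inactive means any of these conditions unmet.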 Shown is part of a subset that was picked to be rich in actives.

Test: reduced GFP signal of wild-type E. coli, primary screen, bacterial rRNA inhibitor project, GFP/RFP fluorescence, OD600, single point (AID 720706)
Conditions: E. coli WT GFP vs humanized-ribosome RFP mutants, 24 h; GFP signal change (wild-type ribosome): stronger effect = lower value, DMSO median 0, no signal -100; OD600 change: measured here: OD600 growth, DMSO median 0, no signal -100; RFP signal change: measured here: RFP humanized mutant strains, DMSO median 0, no signal -100, concentration not given here

| SMILES | GFP signal change (wild-type ribosome) | OD600 change | RFP signal change |
| --- | --- | --- | --- |
| COc1ccc(NC(=O)N(C)C[C@@H]2Oc3ccc(NS(=O)(=O)c4ccc(C)cc4)cc3CC(=O)N([C@@H](C)CO)C[C@H]2C)cc1 | 0.124% (inactive) | -3.65% | 1.41% |
| O=S1(=O)CC(N2CCN(Cc3ccccc3F)CC2)CN1Cc1cn(Cc2ccccc2)nn1 (centres undefined) | 15% (inactive) | 11.5% | 0.47% |
| COc1ccc([C@@H]2C/C=C\C[C@@H](c3ccc4c(c3)OCO4)NC(=O)CCC(=O)N2)c(OC)c1 | -4.75% (inactive) | -1.11% | 0.958% |
| O=C(Nc1cccc(Cl)c1)N1C[C@@H]2[C@H](c3ccccc31)[C@H](CO)N2C(=O)C1CC1 | -55.8% (inactive) | -75.7% | -10.1% |
| CCCN1C[C@H](C)[C@H](OC)CN(C)C(=O)c2cc(NC(=O)NC3CCCC3)ccc2OC[C@H]1C | -0.637% (inactive) | 8.41% | 2.12% |
| Cc1ccc(NC(=O)N2CCC(c3nc4c(nnn4Cc4c(F)cccc4Cl)c(=O)[nH]3)CC2)cc1 | -32.9% (active) | -18.6% | -4.28% |
| Fc1cccc(Cl)c1CSc1ccc(-c2ccco2)nn1 | -21.1% (active) | -7.59% | 0.773% |
| O=C(Nc1ccccc1F)N[C@H]1CC[C@@H](CCNS(=O)(=O)c2ccc(F)cc2)O[C@@H]1CO | 0.53% (inactive) | -4.9% | 0.665% |
| CO[C@H]1CN(C)C(=O)c2ccc(NC(=O)c3ccccc3F)cc2OC[C@H](C)N(C(=O)c2ccccc2F)C[C@H]1C | -0.558% (inactive) | -1.65% | 0.417% |
| CCc1nc(N2CCN(C(C)=O)CC2)c2c3c(sc2n1)CCCC3 | -24.3% (inactive) | -27.4% | -2.91% |
| Cc1nnc(SCC(=O)Nc2cccc(N)c2)n1-c1ccccc1 | 6.38% (inactive) | 12% | 4.46% |
| N#CC1=C(N)Oc2cc(N)ccc2C1c1ccccc1 (centres undefined) | 5.33% (inactive) | 13.2% | 8.27% |
| CO[C@@H]1CN(C)C(=O)c2cc(NC(=O)C3CCCC3)ccc2OC[C@@H](C)N(C(=O)Nc2ccc(C(F)(F)F)cc2)C[C@H]1C | -37.8% (active) | -17.8% | -5.86% |
| COc1ccc(NC(=O)Nc2ccc3c(c2)C(=O)N([C@H](C)CO)C[C@@H](C)[C@H](CN(C)C(=O)Cc2ccccc2)OCCCC[C@H](C)O3)cc1 | -0.637% (inactive) | -0.596% | 2.91% |
| CCCNC(=O)N(C)C[C@@H]1Oc2ncc(-c3ccccc3F)cc2C(=O)N([C@@H](C)CO)C[C@H]1C | 0.96% (inactive) | 11.5% | -3.35% |
| CCCNC(=O)N1[C@H](CO)[C@H]2c3ccccc3N(C(=O)Nc3cccc(Cl)c3)C[C@H]21 | -57.4% (inactive) | -71.6% | -12.8% |
| C/C=C/c1cnc2c(c1)C(=O)N([C@H](C)CO)C[C@H](C)[C@H](CN(C)C(=O)c1cccc(F)c1)O2 | 2.26% (inactive) | 2.83% | -3.73% |
| CC(C)NC(=O)Nc1ccc2c(c1)CC(=O)N(C)C[C@@H](C)[C@@H](CN(C)C(=O)OC(C)(C)C)O2 | 2.38% (inactive) | 4.01% | 0.746% |
| O=C(Nc1ccc(Br)cn1)c1ccc([N+](=O)[O-])o1 | -3.84% (inactive) | -3.66% | -3.37% |
| CN(C)Cc1cn(CC[C@H]2CC[C@H](NS(=O)(=O)c3ccccc3)[C@@H](CO)O2)nn1 | -1.38% (inactive) | 8.8% | -1.73% |
| CO[C@@H](CN(C)S(=O)(=O)c1ccc(F)cc1)[C@H](C)CN(C(=O)Nc1ccccc1F)[C@@H](C)CO | -3.35% (inactive) | 0.819% | -3.65% |

| SMILES | GFP signal change (wild-type ribosome) | OD600 change | RFP signal change |
| --- | --- | --- | --- |
| CC(O)c1ccc(OCCN(C)c2ccccn2)cc1 (centres undefined) | 7.56% (inactive) | 9.08% | -0.281% |
| O=C(NCC[C@@H]1CC[C@@H](NC(=O)C2CCCC2)[C@H](CO)O1)c1cnccn1 | 3.79% (inactive) | 7.83% | -1.44% |
| OCCN(Cc1ccccc1)Cc1ccc(Cl)cc1 | -23% (active) | -9.66% | 0.44% |
| Cc1noc(C)c1NC(=O)Nc1ccc2c(c1)C(=O)N([C@@H](C)CO)C[C@H](C)[C@@H](CN(C)C(=O)C1CCCCC1)OCCCC[C@@H](C)O2 | 1.51% (inactive) | 8.89% | -0.802% |
| COc1ccc(/C=N/NC(=O)C2CC2)c(OC)c1OC | 20.9% (inactive) | 9.1% | -1.71% |
| CN1CCN(C(=O)c2ccc(-c3ccc(Br)cc3)o2)CC1 | -5.31% (inactive) | -1.78% | 2.79% |
| COC(=O)C[C@@H]1C[C@@H]2c3cc(NC(=O)NC4CCCC4)ccc3O[C@@H]2[C@@H](CO)O1 | 1.15% (inactive) | -0.449% | -0.687% |
| CCCOc1ccc(F)cc1-c1cc(C(=O)Nc2ccc(F)c(Cl)c2)[nH]n1 | -11.9% (inactive) | -20.4% | 8.72% |
| COc1ccc2c3c(n(C)c2c1)[C@@H](CO)NCC31CN(S(=O)(=O)c2cccc(C)c2)C1 | -1.82% (inactive) | -19.1% | 1.9% |
| CCNC(=O)c1cccc(NC(=O)C2CC(=O)N(CCc3ccccc3)C2)c1 (centres undefined) | 8.73% (inactive) | 3.98% | 1.88% |
| CCc1cc2cc(OC)ccc2nc1SCC(=O)Nc1cc(OC)c(OC)cc1C(=O)O | -19.8% (active) | -8.13% | -0.961% |
| COc1ccc(NC(=O)CN(C)C(=O)c2cc(C3CC3)nn2-c2ccccc2)cc1 | -22.4% (active) | -10.8% | 5.24% |
| COc1cccc(/C=C/C(=O)Nc2ccc3c(c2)OCCO3)c1 | -29.5% (active) | -2.39% | 4.27% |
| C[C@@H]1CCCCO[C@H](CN(C)C)[C@H](C)CN([C@@H](C)CO)C(=O)c2cc(NS(=O)(=O)c3cn(C)cn3)ccc2O1 | 3.31% (inactive) | 6.19% | -1.01% |
| CCCn1c(=S)[nH]c2ccc(C(F)(F)F)cc21 | -39% (active) | -18.3% | -4.67% |
| CC(=O)N(C)C[C@@H]1Oc2ccc(N)cc2CC(=O)N(C)C[C@H]1C | 1.8% (inactive) | 0.888% | -1% |
| CCC(=O)N1CCC2(CC1)CN(Cc1ccc(Cl)cc1)[C@@H](CO)c1[nH]c3cc(OC)ccc3c12 | 0.255% (inactive) | -3.27% | 4.57% |
| Cc1ccc(S(=O)(=O)Nc2ccc3c(c2)C(=O)N([C@@H](C)CO)C[C@@H](C)[C@@H](CN(C)Cc2ccc(C(=O)Nc4ccccc4N)cc2)O3)cc1 | -3.29% (inactive) | -1.98% | 14% |
| COc1ccc2c3c(n(C)c2c1)[C@@H](CO)N(C(=O)Nc1ccccc1F)CC31CCN(C(=O)c2ccccc2F)CC1 | -2.62% (inactive) | -3.48% | -0.298% |
| C/C=C/c1ccc(C2[C@H]3CNC[C@@H]2N3Cc2cccc(OC)c2)cc1 (some centres undefined) | -0.328% (inactive) and 2.3% (inactive) | 8.38% and 9.5% | 6.71% and 2.48% |
| Cc1cc(N2CCN(C)CC2)nc2ccc(NC(=S)N3CCOCC3)cc12 | 2.14% (inactive) | 1.93% | -1.37% |

| SMILES | GFP signal change (wild-type ribosome) | OD600 change | RFP signal change |
| --- | --- | --- | --- |
| COc1ccc(NC(=O)N(C)C[C@@H]2Oc3ncc(-c4ccc(C#N)cc4)cc3C(=O)N([C@@H](C)CO)C[C@H]2C)cc1 | -1.74% (inactive) | -0.24% | -0.855% |
| C[C@H]1CN([C@@H](C)CO)C(=O)c2cccc(NC(=O)c3ccncc3)c2O[C@@H]1CN(C)C | 2.69% (inactive) | 14.6% | -0.879% |
| CO[C@@H]1CN(C)C(=O)c2cc(NC(=O)C3CCCCC3)ccc2OC[C@@H](C)N(C(=O)Nc2ccc(C(F)(F)F)cc2)C[C@H]1C | -0.109% (inactive) and 1.77% (inactive) | 2.19% and -2.79% | 2.17% and 2.36% |
| CCn1c(NC(=O)c2nn(C)cc2Br)nc2ccccc21 | -17.8% (active) | -7.54% | 6.47% |
| O=C(Nc1ccccc1F)N1CC(=O)N2[C@H](C1)[C@H](c1ccc(C#Cc3ccc(F)cc3)cc1)[C@@H]2CO | -2.23% (inactive) | -44.6% | 20.2% |
| C[C@@H](Nc1nc(-c2ccccc2)nc2c1oc1ccccc12)C(=O)O | -25.4% (active) | -3.54% | 7.03% |
| COc1ccc(CN(C)C[C@@H]2OCCCC[C@H](C)Oc3ccc(NS(=O)(=O)c4cccs4)cc3C(=O)N([C@H](C)CO)C[C@@H]2C)cc1 | 1.91% (inactive) | -7.75% | 1.8% |
| O=C(N/N=C/c1ccc(OCc2ccccc2)cc1)c1ccc(O)cc1 | -18.6% (active) | 6.25% | 7.26% |
| COCC(=O)Nc1ccc2c(c1)[C@H]1C[C@H](CC(=O)NCc3ccccn3)O[C@H](CO)[C@H]1O2 | -0.801% (inactive) | -4.21% | -2.1% |
| COCCNC(=O)/C(C#N)=C/c1cccc(OCc2ccccc2)c1 | -27.3% (active) | -3.28% | -7.68% |
| COc1ccc(S(=O)(=O)Nc2ccc3c(c2)C(=O)N(C)C[C@@H](OC)[C@H](C)CN(C(=O)NC(C)C)[C@H](C)CO3)cc1 | 2.15% (inactive) | -6.48% | 0.485% |
| COc1ccc2oc(=O)cc(CN3CCOCC3)c2c1 | 18.2% (inactive) | 14.8% | 0.523% |
| O=C(Nc1ccc(Cl)c(Cl)c1)c1ccccc1NC(=O)C1CC=CCC1C(=O)O (centres undefined) | -35.4% (inactive) | -49.6% | -4.13% |
| CCC(=O)N1[C@@H](CO)[C@H](c2ccc(-c3cccc(F)c3)cc2)[C@@H]1CNC(C)=O | -3.61% (inactive) | 3.25% | 2.12% |
| S=C(NN=Cc1ccccn1)Nc1ccccn1 | -3.3% (inactive) | 1.4% | -6.11% |
| COCC#Cc1ccc2c(c1)O[C@H](CN(C)C(=O)CC1CC1)[C@@H](C)CN([C@@H](C)CO)S2(=O)=O | 1.22% (inactive) | 3.88% | -1.84% |
| NN=C(NN=Cc1ccccc1)c1ccccc1 | 3.05% (inactive) | 19.4% | -0.189% |
| CC(=O)C(CC(=O)N1CCCC1)C(=O)Nc1ccc(Cl)cc1 (centres undefined) | 1.69% (inactive) | 9.42% | 0.378% |
| Cc1nc2ccc(NC(=O)c3cccc(S(=O)(=O)N4CCOCC4)c3)cc2s1 | -8.91% (inactive) | -4.27% | -0.693% |
| C[C@H](CO)N1C[C@H](C)[C@H](CN(C)C(=O)C2CCOCC2)Oc2ncc(C#Cc3ccccc3F)cc2C1=O | 4.96% (inactive) | 16.6% | -0.455% |
| CCc1ccc(NC(=O)N2CCc3ccccc3C2)cc1 | -10.5% (inactive) | -10.6% | -3.21% |
